Holding throughout (conditions): modulator concentration 10 µM
In assay [1] the test system is RAW-Dual (murine macrophage reporter line). As to the kind of experiment: NF-kB reporter (SEAP) activity fold change vs agonist alone; higher = enhanced NF-kB activity. In outline: (§1)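 Compound reached 10 μM final in each well by pin transfer, onto RAW-Dual murine macrophage reporter cells seeded at 50 000 per well in 384-well plates. After 1 hour at 37 °C, the cells were stimulated overnight with a PRR agonist. SEAP in the supernatant was read with QUANTI-Blue at 620 nm absorbance for NF-κB, and Lucia luciferase was read with QUANTI-Luc luminescence for IRF. Each signal was turned into fold change against the mean agonist-only control on the same plate, and two replicate plates were averaged with propagated errors.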

Assay [2] shares this test system. As to the kind of experiment: IRF reporter (Lucia luciferase) activity fold change vs agonist alone; higher = enhanced IRF activity. In outline: as §1
The test system is the same in assay [3]. As to the kind of experiment: viability score (confluency relative to resting cells, overnight) (fraction); higher = more viable, active = viable (0.7 or more). The procedure, abridged: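 In 384-well plates, RAW-Dual macrophages received compound at a final 10 μM overnight. Two confluency masks were then made with IncuCyte software from IncuCyte images of all imaged wells. The viability score is defined as confluency relative to resting cells. Passing the cutoff required both masks to lie above 70% of resting cells.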

[4] abbreviates: agonist: CpG ODN 1826 0.5 ug/mL.

This note sets out measurements from the supplement of paper PMC10646978.

± gives the standard deviation.

As to `COC(=O)C1=C(C)NC(=O)CC1c1c(F)cccc1Cl` (stereo not given), the NF-kB reporter in assay [1] (setting [4]) was 0.986 ± 0.083; in assay [1] (agonist: LPS 0.1 ug/mL), 0.993 ± 0.087; in assay [1] (agonist: MPLA […]), 0.975 ± 0.041. For the same compound, the IRF reporter in assay [2] (agonist: 3'3'-cGAMP 10 ug/mL) came to 0.87 ± 0.032; in assay [2] (agonist: LPS 0.1 ug/mL) it was 1.03 ± 0.091; in assay [2] (agonist: MPLA […]) it was 1.06 ± 0.14. Further, the viability score in assay [3] is 0.995 (active).

For `COc1ccc(S(=O)(=O)NNc2ccc([N+](=O)[O-])cc2[N+](=O)[O-])cc1`, the NF-kB reporter was 1.21 ± 0.07 in assay [1] (setting [4]), 0.864 ± 0.059 in assay [1] (agonist: LPS 0.1 ug/mL) and 0.777 ± 0.05 in assay [1] (agonist: MPLA […]). For the same compound, the IRF reporter in assay [2] (agonist: 3'3'-cGAMP 10 ug/mL) was 0.342 ± 0.025; in assay [2] (agonist: LPS 0.1 ug/mL), 1.22 ± 0.19; in assay [2] (agonist: MPLA […]), 1.34 ± 0.14. For the same compound, in assay [3], the viability score was 0.962 (active).

For `Cc1cnc2c(c1N1CCC(Cc3ccccc3)CC1)c(=O)n(C)c(=O)n2C`, the figures for the NF-kB reporter in assay [1] (setting [4]), in assay [1] (agonist: LPS 0.1 ug/mL) and in assay [1] (agonist: MPLA […]) were 0.97 ± 0.06, 1.08 ± 0.084 and 0.996 ± 0.051, respectively. The IRF reporter in assay [2] (agonist: 3'3'-cGAMP 10 ug/mL) was 1.06 ± 0.044; in assay [2] (agonist: LPS 0.1 ug/mL) it was 1.01 ± 0.088; in assay [2] (agonist: MPLA […]), 1.07 ± 0.26. The viability score in assay [3] was 0.999 (active).

Regarding `Cc1ccc(-n2ncc3c(=O)n(CC=Cc4ccccc4)cnc32)cc1C`, the NF-kB reporter in assay [1] (setting [4]) came to 0.969 ± 0.086; in assay [1] (agonist: LPS 0.1 ug/mL), 1.1 ± 0.089; in assay [1] (agonist: MPLA […]), 0.96 ± 0.091. The IRF reporter was 1.03 ± 0.061 in assay [2] (agonist: 3'3'-cGAMP 10 ug/mL), 1.19 ± 0.12 in assay [2] (agonist: LPS 0.1 ug/mL) and 1.06 ± 0.34 in assay [2] (agonist: MPLA […]). Further, the viability score in assay [3] is 0.984 (active).

For the compound `COC(=O)c1cc(OC)c(=O)c2c(OC)c(OC)ccc2c1`, the results for the NF-kB reporter in assay [1] (setting [4]), in assay [1] (agonist: LPS 0.1 ug/mL) and in assay [1] (agonist: MPLA […]) were 1.08 ± 0.33, 0.981 ± 0.059 and 0.931 ± 0.1, respectively. Moreover, the IRF reporter in assay [2] (agonist: 3'3'-cGAMP 10 ug/mL) was 0.743 ± 0.03; in assay [2] (agonist: LPS 0.1 ug/mL), 1.02 ± 0.22; in assay [2] (agonist: MPLA […]), 0.884 ± 0.088. Also, in assay [3], the viability score was 0.984 (active).

`NCCCS(=O)(=O)O`: the results for the NF-kB reporter in assay [1] (setting [4]), in assay [1] (agonist: LPS 0.1 ug/mL) and in assay [1] (agonist: MPLA […]) were 0.883 ± 0.069, 1 ± 0.072 and 0.98 ± 0.024, respectively. In addition, the figures for the IRF reporter in assay [2] (agonist: 3'3'-cGAMP 10 ug/mL), in assay [2] (agonist: LPS 0.1 ug/mL) and in assay [2] (agonist: MPLA […]) were 1.06 ± 0.058, 0.978 ± 0.039 and 0.891 ± 0.12, respectively. The viability score in assay [3] was 0.998 (active).

As to `O=C(c1ccc(OC(F)(F)F)cc1)N1CCC(Oc2cnccn2)CC1`, the figures for the NF-kB reporter in assay [1] (setting [4]), in assay [1] (agonist: LPS 0.1 ug/mL) and in assay [1] (agonist: MPLA […]) were 1.05 ± 0.42, 1.23 ± 0.061 and 1.04 ± 0.066, respectively. Also, the IRF reporter came out at 0.902 ± 0.03 in assay [2] (agonist: 3'3'-cGAMP 10 ug/mL), 1.19 ± 0.13 in assay [2] (agonist: LPS 0.1 ug/mL) and 1.28 ± 0.13 in assay [2] (agonist: MPLA […]). Besides, the viability score in assay [3] is 0.996 (active).

With `Cc1ccc(CN2CCN(N=Cc3c4ccccc4cc4ccccc34)CC2)cc1`, the NF-kB reporter in assay [1] (setting [4]) is 0.75 ± 0.071; in assay [1] (agonist: LPS 0.1 ug/mL) it was 0.881 ± 0.044; in assay [1] (agonist: MPLA […]), 1.12 ± 0.1. In addition, the IRF reporter in assay [2] (agonist: 3'3'-cGAMP 10 ug/mL) came out at 0.855 ± 0.048; in assay [2] (agonist: LPS 0.1 ug/mL), 1.37 ± 0.08; in assay [2] (agonist: MPLA […]) it was 1.25 ± 0.13. Also, the viability score in assay [3] is 0.998 (active).

Take `O=c1c2c([nH]c3c(-c4cccc5ccccc45)cnn13)CCCC2`: the figures for the NF-kB reporter in assay [1] (setting [4]), in assay [1] (agonist: LPS 0.1 ug/mL) and in assay [1] (agonist: MPLA […]) were 1.02 ± 0.095, 1.07 ± 0.067 and 0.913 ± 0.062, respectively. Also, the values for the IRF reporter in assay [2] (agonist: 3'3'-cGAMP 10 ug/mL), in assay [2] (agonist: LPS 0.1 ug/mL) and in assay [2] (agonist: MPLA […]) were 0.987 ± 0.027, 1.47 ± 0.23 and 1.09 ± 0.2, respectively. Besides, in assay [3], the viability score is 1.01 (active).

As for `COC(=O)C1=C(C)NC(C)=C(C(=O)OCC(C)C)C1c1ccccc1[N+](=O)[O-]` (stereo not given), the NF-kB reporter in assay [1] (setting [4]) was determined as 0.884 ± 0.092; in assay [1] (agonist: LPS 0.1 ug/mL), 0.81 ± 0.05; in assay [1] (agonist: MPLA […]), 0.748 ± 0.075. Besides, the IRF reporter came out at 0.371 ± 0.017 in assay [2] (agonist: 3'3'-cGAMP 10 ug/mL), 0.783 ± 0.066 in assay [2] (agonist: LPS 0.1 ug/mL) and 0.562 ± 0.052 in assay [2] (agonist: MPLA […]). Also, in assay [3], the viability score was 0.923 (active).
